In PubChem BioAssay AID588474 (The Scripps Research Institute Molecular Screening Center, 2011) one finds inhibition data, which are given here for 20 compounds.

Calls of active or inactive are those of the source.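 Rule for the calls: active = inhibition of at least 75% in the gel-based probe competition assay; inactive = inhibition below 75%.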

For this assay, the target named is Platelet-activating factor acetylhydrolase (Mus musculus) (UniProt Q60963). Nature of the assay: mouse pPAFAH inhibitors, late-stage follow-up, orthogonal assay, biochemical, gel-based competitive ABPP, fluorescence (AID 588474). As to conditions: recombinant mouse pPAFAH, FP-Rh fluorescence, at 5 µM, stronger effect = higher value.
Chain of Platelet-activating factor acetylhydrolase (Mus musculus) (Q60963 whole entry, looked up): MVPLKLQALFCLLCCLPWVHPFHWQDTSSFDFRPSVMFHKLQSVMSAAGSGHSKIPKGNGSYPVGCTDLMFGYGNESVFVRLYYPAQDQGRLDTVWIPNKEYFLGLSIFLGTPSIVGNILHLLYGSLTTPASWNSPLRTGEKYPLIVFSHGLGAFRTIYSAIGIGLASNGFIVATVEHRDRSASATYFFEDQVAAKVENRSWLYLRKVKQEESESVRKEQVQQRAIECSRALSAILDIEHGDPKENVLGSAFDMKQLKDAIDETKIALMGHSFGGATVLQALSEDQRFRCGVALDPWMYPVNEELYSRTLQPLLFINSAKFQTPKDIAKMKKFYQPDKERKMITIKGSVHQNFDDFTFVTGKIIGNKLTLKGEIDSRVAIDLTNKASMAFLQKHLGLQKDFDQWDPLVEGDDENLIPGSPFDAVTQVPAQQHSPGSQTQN
With `COc1cccc(NC(=O)Nc2cc(C(=O)NCC3CCCO3)ccc2N2CC3CC(C2)c2cccc(=O)n2C3)c1` (stereo not given), the inhibition is 18% (inactive).
As for `O=C(/C=C/c1cccs1)c1cc(Br)ccc1OC(=O)N1CCOCC1`, the figure is 91% (active); as for `COc1cccc(CNC(=O)CCC2CCCN(Cc3cc(Cl)ccc3O)C2)c1` (stereo not given), 24% (inactive); as for `Cc1ccc(-n2c(C)cc(/C=C(\C#N)C(=O)NCC3CCCO3)c2C)cc1` (stereo not given), 23% (inactive).
The result for `CCOC(=O)N1CCN(C(=O)CCN2C(=O)COc3ccc(C)cc32)CC1` reads 22% (inactive).
As for `O=C(Oc1nsnc1N1CCOCC1)N1CCCCC1`, the figure is 65% (inactive); as for `O=C(Oc1cccc(Oc2ccccc2)c1)N1CCOCC1`, 18% (inactive); as for `CCCCOC(=O)Nc1nnc(CCc2ccccc2)s1`, 22% (inactive).
Take `Cc1cccc(C2=NN(c3ccc(Br)cc3)[C@@H](C(=O)N3CCOC3=O)[C@@H]2c2ccccc2)c1`: the inhibition was 18% (inactive).
Turning to `COc1cccc(NC(=O)Nc2cc(C(=O)NC(C)C)ccc2N2CC3CC(C2)c2cccc(=O)n2C3)c1` (stereo not given), the inhibition is 41% (inactive).
The result for `Cc1ccc(NS(=O)(=O)c2ccc3c(c2)oc(=O)n3C)cc1F` reads 53% (inactive); that for `CCOC(=O)N1CCN(C(=O)c2ccc3c(=O)n4c(nc3c2)CCCCC4)CC1`, 8% (inactive).
The result for `COc1cc(OC)c(NC(=O)CCNS(=O)(=O)c2ccc3c(c2)oc(=O)n3C)cc1Cl` reads 6% (inactive); that for `CCCCOC(=O)c1ccc(OC(=O)N2CCOCC2)cc1`, 93% (active); that for `O=C(c1ccccc1)c1ccc(OC(=O)N2CCOCC2)cc1`, 55% (inactive).
For `Cc1ccc(NS(=O)(=O)c2ccc3[nH]c(=O)oc3c2)c(C)c1`, the inhibition was 18% (inactive).
Turning to `CCOC(=O)NC(=O)CSc1nc(-c2ccc(C)c(C)c2)cn1-c1ccccc1`, the inhibition is 56% (inactive).
For `CCc1ccc(NC(=O)Nc2cc(C(=O)NCC3CCCO3)ccc2N2CC3CC(C2)c2cccc(=O)n2C3)cc1` (stereo not given), the inhibition was 8% (inactive).
As for `CC(=O)Nc1ccc(NC(=O)CCn2c(=O)oc3ccccc32)cc1`, the figure is 30% (inactive); as for `O=C(Oc1ccnc2cc(Cl)ccc12)N1CCOCC1`, 22% (inactive).

A word on the inhibition: it is the change of the read-out against control, counted positive when it falls.
